# Laboratory results as given in PMC4336329 (PLoS ONE, 2015).
# The whole screen tested about 310,000 compounds, of which about 14,000 (4.5%) showed an effect of 50% or more. The effect is printed as a negative number. The entries come from a sample that favours strong results as a whole.
# Molecular target: human ether-à-go-go-related gene (hERG) potassium channel (human, UniProt Q12809)
# Assay: primary screen, population patch clamp on CHO cells stably expressing hERG; higher = less effect of the substance
# 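Also: peak tail current of the secondary pulse compared with the same well before compound.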
# human ether-à-go-go-related gene (hERG) potassium channel, sequence (Q12809 whole entry, looked up): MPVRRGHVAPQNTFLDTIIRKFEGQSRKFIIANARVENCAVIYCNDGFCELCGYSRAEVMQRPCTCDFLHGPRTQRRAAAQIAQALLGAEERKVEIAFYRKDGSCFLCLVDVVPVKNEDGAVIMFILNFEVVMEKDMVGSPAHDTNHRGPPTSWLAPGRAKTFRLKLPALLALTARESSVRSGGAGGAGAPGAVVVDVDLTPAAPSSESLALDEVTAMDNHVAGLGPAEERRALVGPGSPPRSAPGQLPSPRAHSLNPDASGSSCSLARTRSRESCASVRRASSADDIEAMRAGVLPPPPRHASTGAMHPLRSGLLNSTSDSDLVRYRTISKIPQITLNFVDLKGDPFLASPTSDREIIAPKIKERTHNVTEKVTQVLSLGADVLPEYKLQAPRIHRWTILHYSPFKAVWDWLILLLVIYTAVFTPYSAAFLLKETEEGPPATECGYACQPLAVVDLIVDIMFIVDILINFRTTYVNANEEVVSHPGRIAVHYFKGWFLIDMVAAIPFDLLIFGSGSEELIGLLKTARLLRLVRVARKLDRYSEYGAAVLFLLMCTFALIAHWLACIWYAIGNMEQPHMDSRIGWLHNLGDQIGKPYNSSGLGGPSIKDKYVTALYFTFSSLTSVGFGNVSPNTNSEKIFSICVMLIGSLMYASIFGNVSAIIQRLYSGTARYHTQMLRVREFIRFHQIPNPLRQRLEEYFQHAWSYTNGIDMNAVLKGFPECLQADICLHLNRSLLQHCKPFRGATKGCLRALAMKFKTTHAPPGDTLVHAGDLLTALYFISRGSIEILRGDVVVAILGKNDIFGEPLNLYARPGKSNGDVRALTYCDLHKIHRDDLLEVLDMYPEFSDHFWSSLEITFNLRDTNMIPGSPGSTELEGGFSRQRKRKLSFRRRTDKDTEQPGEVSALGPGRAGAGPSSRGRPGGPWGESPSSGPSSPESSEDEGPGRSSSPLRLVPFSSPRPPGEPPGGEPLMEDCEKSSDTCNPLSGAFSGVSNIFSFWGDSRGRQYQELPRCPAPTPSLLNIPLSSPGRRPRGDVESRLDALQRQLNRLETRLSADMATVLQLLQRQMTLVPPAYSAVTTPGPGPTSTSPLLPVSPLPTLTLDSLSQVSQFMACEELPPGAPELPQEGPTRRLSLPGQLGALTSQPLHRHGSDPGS
row,SMILES,"hERG current change (%, negative = inhibition) at 10uM [%]"
1,COc1ccc(CCNC(=O)c2nnn(CC(=O)Nc3ccccc3C)c2N)cc1OC,16.3
2,CCCCNS(=O)(=O)c1ccc2nc(-c3cccs3)cc(C(=O)NCC(OC)OC)c2c1,9.85
3,O=C(c1ccccc1-n1cccc1)N1N=C(C(F)F)CC1(O)C(F)F (stereo not shown),-63.2
4,NC(=S)N/N=C1\CCOc2ccc(F)cc21,-76.9
5,C=C1C(=O)[C@@]23[C@H](O)C[C@@H]4C(C)(C)CC[C@H](O)[C@]4(C)[C@@H]2C[C@H](O)[C@@H]1[C@H]3O,-0.141
6,COc1ccc(Cl)cc1C(=O)OCC(=O)NCc1cccs1,-28.1
7,O=C(Cn1nc(-c2nn(CC(=O)c3ccccc3)c3[n+]2CCCCC3)[n+]2c1CCCCC2)c1ccccc1.[Br-],12.8
8,O=C(Nc1ccc2c(c1)OCO2)C1CCN(S(=O)(=O)c2ccc3c(c2)OCCO3)CC1,7.45
9,Cc1ncc(CN2CCCC(C(=O)Nc3ccc(-c4cccc(F)c4)cc3)C2)n1C (stereo not shown),-69.5
10,O=C(NCc1ccc2c(c1)OCO2)C1CC(c2ccc(Cl)c(Cl)c2)=NO1 (stereo not shown),15
11,COc1ccc(-n2c(-c3ccccc3Br)nc3ccccc3c2=O)cc1,-20.9
12,COc1cccc(CNS(=O)(=O)c2cc3c(cc2C)NC(=O)CO3)c1,-25.4
13,COc1cccc(NC(=O)c2nn(C)c3c2CS(=O)(=O)c2ccccc2-3)c1,8.68
14,Cc1cc(C(=O)NC2CCCc3c2cnn3-c2ccc(C(C)(C)C)cc2)n[nH]1 (stereo not shown),-5.84
15,Cl.OCCCCNCc1ccc(OCc2ccccc2Cl)cc1,-15.9
16,O=C(c1cccs1)N1CCN(C(=O)c2ccco2)c2ccccc2C1,-13.6
17,CN(C)CCCN(C(=O)COc1ccccc1)c1nc2ccc(F)cc2s1.Cl,-68
18,Cn1nnnc1SCC(=O)N1c2ccccc2Sc2ccc(Cl)cc21,-16.4
19,CCN(CC(=O)NCc1ccc(Cl)cc1)C(=O)/C=C/c1ccc(C#N)cc1,-62
20,CN1CCN(c2ccc(NC(=S)NC(=O)c3cccc4ccccc34)cc2)CC1,-51
21,O=C(CCc1ccccn1)NC1CCCc2c1cnn2-c1ccc(F)cc1F (stereo not shown),3.18

row,SMILES,"hERG current change (%, negative = inhibition) at 10uM [%]"
1,COc1ccc(C(=O)NCc2ccccc2CN2CCCC2)cc1S(=O)(=O)Nc1ccc(C)cc1,-57.9
2,O=C(NCc1ccc(Cl)cc1)C1CCN(S(=O)(=O)c2cc([N+](=O)[O-])ccc2Cl)CC1,-59
3,Cc1cccc(OCCCC(=O)Nc2ccc(S(=O)(=O)N3CCCC3)cc2)c1,-21.3
4,O=C(CN1CCCC1)Nc1ccc(S(=O)(=O)N2CCCCC2)cc1,4.2
5,Cc1[nH]n(-c2ccccc2)c(=O)c1/C=N/NC(=O)c1ccccc1F,2.32
6,O=C(NCCCN1CCN(CCCNC(=O)c2ccccc2F)CC1)c1ccccc1F,-53
7,CCCCN(CC)C(=O)c1cc2cc3ccc(Cl)cc3nc2o1,-9.93
8,COc1cc(NC(=O)Cc2ccc(F)cc2)cc(OC)c1OC,16.2
9,COc1ccc(-c2noc(CCC(=O)NCC3CCN(Cc4cccc(C)c4)CC3)n2)cc1,-60.3
10,COc1ccc(C(=O)Nc2ccccc2N2CCOCC2)cc1S(=O)(=O)N1CCCC1,-24.5
11,Cc1ccccc1Cn1cc(/C=N/n2cnnc2)c2ccccc21,14.8
12,CC(C)(C)NC(=O)Cn1nnc(-c2ccccc2Cl)n1,6.43
13,COc1cccc(NS(=O)(=O)c2ccc3[nH]cc(C(=O)NCCC(C)C)c(=O)c3c2)c1,13.9
14,O=C(COc1ccc2c(-c3ccccc3)cc(=O)oc2c1)NCCCn1ccnc1,-48.7
15,COc1cccc(OCC(O)CN2CCC(CN3C(=O)c4cccc5cccc(c45)C3=O)CC2)c1.Cl (stereo not shown),-72.3
16,CCN(CCO)c1nc(N2CCCCC2)c2cnn(C)c2n1,3.12
17,Cc1cc(Br)ccc1NC(=O)CN(C)C(=O)c1ccc(-n2cncn2)c([N+](=O)[O-])c1,-64.4
18,COc1ccc(C2C(C#N)=C(N)OC3=C2C(=O)CCC3)cc1Cn1nc(C)c([N+](=O)[O-])c1C (stereo not shown),-13.3
19,CN1CCC(=O)N([C@H](CO)c2ccccc2)CC1,3.76
20,O=C(CCc1nc2ccccc2c(=O)[nH]1)NC1CCN(Cc2ccccc2)CC1,-0.782
21,Cl.N[C@@H](CO)c1nnc([C@H](CC(=O)O)NC(=O)C2CCNCC2)o1,16.7

row,SMILES,"hERG current change (%, negative = inhibition) at 10uM [%]"
1,COc1ccc(CCn2c(O)c(C=Nc3ccc(NC(C)=O)cc3)c(=O)[nH]c2=O)cc1OC,27.6
2,COC(=O)c1cc2c(cc1NC(=O)CSCCc1ccccn1)OCO2,7.82
3,O=C1CC(NNc2nc3ccccc3s2)C(=O)N1c1ccc(F)cc1 (stereo not shown),3.25
4,COc1ccccc1N1CCN(C2CCCN(C(=O)CCn3cncn3)C2)CC1 (stereo not shown),13
5,COC(=O)c1ccc(CN2CCCC(CNC(=O)Cc3ccc(OC)cc3)C2)cc1 (stereo not shown),-14.7
6,COc1ccc(/C=C/C=N/NC(=O)COc2ccc(OC)cc2)cc1,1.85
7,O=C(OCC#Cc1c(COC(=O)c2ccccc2)nnn1Cc1ccccc1)c1ccccc1,5.67
8,O=C(O)c1ccc(N2C(=O)CC(SC(=NCc3ccc4c(c3)OCO4)Nc3ccccc3)C2=O)cc1 (stereo not shown),13.9
9,COc1ccc(CCNC(=O)COc2ncnc3ccccc23)cc1OC,16.3
10,CCC1(CC)C(=O)C2=C3C1[C@H](C(=O)OC)C=C(C(=O)OC)C[C@H]3[C@H]1C(=O)N(CC(=O)OC)C(=O)[C@H]1[C@H]2C (stereo partly shown),5.84
11,CCOC(=O)C1CCN(C(=O)c2ccc(OC3CCN(C(=O)CCOC)CC3)cc2)CC1,8.91
12,O=C1CC(c2ccc(F)cc2)CC(O)=C1C=NCCN1CCNCC1 (stereo not shown),6.09
13,Cn1c(SCC(=O)NC2CCCCC2)nnc1-c1ccncc1,13.2
14,Cc1ccc(-c2csc(NC(=O)CCNC(=O)c3ccco3)n2)cc1,5.76
15,CCOc1ccc2nc(NC(=O)c3ccccn3)sc2c1,6.42
16,CCN(CC(=O)Nc1c(F)cccc1F)C(=O)c1n[nH]c2ccccc12,10.4
17,CSc1ccc(CN2CCC(N3CC(C)OC(C)C3)CC2)cc1.O=C(O)C(=O)O (stereo not shown),-20.5
18,CC1CN=C(Nc2ccccc2)S1 (stereo not shown),7.23
19,COC(=O)N/N=C\c1cc(Br)ccc1OCc1ccccc1,-6.55
20,CCn1c(=O)c2sccc2n(Cc2ccc(C)cc2)c1=O,26
21,COCCCNC(=O)CCn1c(=O)c2ccccc2n(CC(=O)Nc2ccccc2C)c1=O,9.98

row,SMILES,"hERG current change (%, negative = inhibition) at 10uM [%]"
1,O=C1OCCN/C1=C\C(=O)c1ccc(Cl)cc1,14.5
2,Cc1cc(OCc2cc(C(=O)N(C)C3CCOCC3)no2)cc(C)c1Cl,-13.5
3,Cc1ccccc1OCCOc1cccc(/C=N/NC(=O)Cc2nnc(N)s2)c1,14.2
4,O=C(CCN1C(=O)[C@@H]2Cc3ccccc3CN2C1=O)N[C@@H](Cc1ccccc1)C(=O)O,8.75
5,Nc1cc(C(=O)Nc2ccc(Cl)cc2)ccc1N1CC2CC(C1)c1cccc(=O)n1C2 (stereo not shown),-62.1
6,CN(C)CCC(O)c1ccccc1 (stereo not shown),9.45
7,CN(C)c1cc(-c2ccc(Cl)cc2)oc(=O)c1Cl,-6.67
8,Cc1ccc2c(c1)NC(=O)C(CC(=O)NCCCN1CCCC1)O2 (stereo not shown),12.6
9,NC(=O)CCCC1=NS(=O)(=O)c2ccccc2N1,11.5
10,CCNC(=O)/C(C#N)=C/c1c(N2CCN(c3ccccc3)CC2)nc2ccccn2c1=O,-66.3
11,CC1(C)CC(=O)C(C=Nc2cccnc2/N=C/C2=C(O)CC(C)(C)CC2=O)=C(O)C1,14
12,CCCCn1c2c(c(=O)n(C)c1=O)C(CC(=O)OCC(=O)Nc1cccc(C(F)(F)F)c1)C(=O)N2 (stereo not shown),-5.56
13,CC[C@@H]1[C@H]2CCCC(=O)N3CC[C@@H](C[C@@H]1Nc1ccccc1)[C@@H]23,-3.88
14,Fc1ccc(C2CC(c3ccccc3)Nc3ncnn32)cc1 (stereo not shown),-45.9
15,Cn1cc(CN2CCN(c3ncccn3)CC2)c(-c2cccc(Cl)c2)n1,-20.5
16,Cc1ccc(-n2c(-c3ccc(Cl)cc3)c[n+]3c2CCC3)cc1.[Br-],-62.4
17,Cc1cc(C)nc(Nc2nc(-c3ccccc3)cs2)n1,16.4
18,CC(=O)c1c(N2CCCC2)nc(=S)n(-c2ccccc2)c1C,-0.251
19,CCn1c(SCC(=O)Nc2ccc(OC)c(OC)c2)nnc1-c1cccs1,-14.1
